High-throughput results: PubChem, National Center for Advancing Translational Sciences (NCATS)
ClpP mod: qHTS Assay for Activators of ClpP. AID 651965, 2013. Potency, µM (doses to about 57.5 µM), for inactives: at the top dose activity change, negative = active. hit rate 1.9% among 340,000. purified B. subtilis ClpP, FRET peptide cleavage, 20 min. ATP-dependent Clp protease proteolytic subunit (Bacillus subtilis (strain 168)), P80244; active = well fitted falling curve with a large enough effect; inconclusive = small, poorly fitted or top-dose-only effect; inactive = no such curve, though single readings can be large or run the other way; also: the source files actives as falling curves though it sought activators and does not explain the sign; nearly all actives have a fitted effect of over 65% in size
Target sequence (P80244 whole entry, looked up): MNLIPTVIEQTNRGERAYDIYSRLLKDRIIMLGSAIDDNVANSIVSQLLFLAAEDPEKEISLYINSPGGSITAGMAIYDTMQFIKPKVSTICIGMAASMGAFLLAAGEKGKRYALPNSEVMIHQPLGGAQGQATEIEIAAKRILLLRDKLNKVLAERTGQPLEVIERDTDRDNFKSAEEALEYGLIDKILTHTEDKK
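FRET quenching reversal measured ClpP activation: 10 microg/mL B. subtilis ClpP at pH 8 with the FRET-FV decapeptide, read at 430 nm after 320 nm excitation. The 20-min minus 0-min signal was scaled between DMSO/no-enzyme wells and ADEP (5.8 microM final).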
TDP1 cell CPT: DT40-hTDP1 cell growth loss with CPT; AID 686979; chicken DT40 Tdp1-/-;hTDP1 cells + 20 nM CPT, ATP luminescence, 48 h; hit rate 12% among 420,000; Potency, µM (doses to about 46.2 µM), without a hit: at the top dose activity change, negative = growth inhibition, hits mostly inhibitors; also: % is scaled to controls: 0 for no effect and ±100 for the full control effect; nearly all actives have a fitted effect of over 55% in size
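Cell growth measured by CellTiter-Glo luminescence after a minimum 48 h, 37 C compound exposure with 20 nM CPT in Tdp1-knockout DT40 cells stably expressing hTDP1, seeded 400/well; qHTS titration format.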
DT40 TDP1 no CPT: qHTS for Inhibitors of human tyrosyl-DNA phosphodiesterase 1 (TDP1): qHTS in cells in absence of CPT; Potency, µM (highest dose often 46.2 µM), for inactives: at the highest dose activity change, negative = growth inhibition, usual class: inhibitors; AID 686978, 2013; hit rate 15% among 420,000; DT40 Tdp1-/- hTDP1 cells, no CPT, ATP luminescence, 48 h; also: % is scaled to controls: 0 for no effect and ±100 for the full control effect; nearly all actives have a fitted effect of over 55% in size
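Readout: luminescence from CellTiter-Glo after 30 min in the dark at RT. Cells: DT40 Tdp1-/- with stable hTDP1, 400/well. Exposure: compounds alone, ≥48 hr, 37 °C.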
TDP1 inh: blocks human tyrosyl-DNA phosphodiesterase 1; AID 485290; recombinant TDP1, AlphaScreen DNA substrate cleavage; Q9NUW8; Potency, µM (doses to about 130 µM), for the others: at the top dose activity change, negative = inhibition, hits mostly inhibitors; hit rate 0.28% among 350,000; also: % is scaled to controls: 0 for no effect and ±100 for the full control effect; nearly all actives have a fitted effect of over 40% in size
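Recombinant E. coli-expressed Tdp1 (1 nM) preincubated with compound 15 min at RT, then 5'-biotin/3'-phosphotyrosine-FITC DNA substrate (15 nM) added for 5 min. AlphaScreen beads (10 ug/ml) added, 10 min RT; tyrosine-FITC cleavage read as signal loss.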
* = called active by the depositor; u = inconclusive; x = no result given; [ ] = another dose, or the depositor's remark. Shown are actives, neighbours in structure and some others; about 17% of the full set was active somewhere. Unless noted, calls follow the shape of the dose curve; as a rule, active = well fitted curve in the direction sought with a large enough effect; inconclusive = small, poorly fitted or top-dose-only effect, or another doubt; inactive = no such curve, though single readings can be large; an effect the other way counts as inactive or inconclusive. Potency is read from the fitted curve at half-maximal effect.

SMILES	ClpP mod	TDP1 cell CPT	DT40 TDP1 no CPT	TDP1 inh
CC(C)=NNc1nc(-c2ccc([N+](=O)[O-])cc2)cs1	-1%	u	21µM*	5%
Cc1c(NC(=O)C(C)OC(=O)c2cc(Cl)ccc2O)c(=O)n(-c2ccccc2)n1C (centres undefined)	-9%	10%	-23%	4%
Cc1cccc(NC(=O)c2cc(S(=O)(=O)N(C)c3ccc(F)cc3)ccc2Cl)n1	-2%	u	8.2µM*	x
Cc1ccc(C)c(Cn2c(=O)n(CCc3ccccc3)c(=O)c3c(C)c(C)sc32)c1	0%	-10%	9%	2%
Cc1cc2oc(=O)cc(CN3CCC(C)CC3)c2cc1C	-3%	-16%	-9%	x
O=C(CCl)N=c1sccn1Cc1cccc2ccccc12	-1%	4.6µM*	2.6µM*	7%
NC(=O)c1c(NC(=O)c2ccc([N+](=O)[O-])o2)sc2c1CCCC2	-6%	u	u	10%[0.0935 µM]
Cc1ccc(C(=O)Nc2ccncc2)cc1[N+](=O)[O-]	2%	u	0.73µM*	4%
COc1ccc(CCNC(=O)c2c[nH]n3c(=O)c(Cc4ccccc4Cl)c(C)nc23)cc1OC	4%	u	u	16%
CCOC(=O)c1nc2cc3n(c(C)c-2c1C)C(C)C(C)=C3C (centres undefined)	58%	u	13µM*	2%
CSCCNCc1c(C(=O)N2CCOCC2)nc2c(C)cccn12	x	-3%	u	-1%
Cc1nc(C(F)(F)F)ccc1C(=O)N1CCCC(C)(C(=O)O)C1 (centres undefined)	-9%	-2%	-10%	x
O=C(NCCc1ccccc1)C1COc2ccccc2O1 (centres undefined)	2%	-8%	-24%	x
COc1cc(/C=N/NC(N)=O)ccc1OC(=O)c1ccc(C)cc1	x	x	x	3%
Cc1ccccc1N(C)C(=O)C1CCCN(c2ncnc3c2nc2n3CCCCC2)C1 (centres undefined)	0%	u	23µM*	7%
Cn1c(-c2ccc3c(c2)OCO3)cnc1NCc1ccccc1Cl	-20%	u	15µM*	-7%
COC(=O)C1CCCCN1Cc1nc(N2CCCN(C(C)=O)CC2)c2ccccc2n1 (centres undefined)	x	23%[9.04 µM]	1%	x
CN(Cc1ccccc1)C(=O)c1c[nH]c2ccc(S(=O)(=O)Nc3ccccc3F)cc2c1=O	-22%	-3%	u	x
CC1CC(C)CN(S(=O)(=O)c2ccc(C(=O)NCc3ccc4c(c3)OCO4)cc2)C1 (centres undefined)	-9%	16µM*	u	8%
COc1ccc(C2CC(=O)Nc3c2c(C)nn3-c2nncc(-c3ccc(C)cc3)n2)c(OC)c1OC (centres undefined)	-1%	12µM*	6.5µM*	6%
COC(=O)c1ccc2nc(-c3ccc(C)cc3)c(Cc3cccc(Cl)c3)n2c1	4%	16µM*	16µM*	x
O=C(c1ccccc1Cl)N1CCNCC1	1%	4%	0%	2%
COc1ccc(CCNC(=O)CSc2nnc(-c3ccc(C)cc3)c(-c3ccc(C)cc3)n2)cc1OC	4%	u	16µM*	13%
Cc1ccc2oc3c(c(=O)c2c1)C(c1cccc(O)c1)N(Cc1ccccc1Cl)C3=O (centres undefined)	-5%	u	18µM*	4%
C[C@@H](C(=O)Nc1ccc2ccccc2c1)[C@@H]1C[C@@]1(C)[C@@H](NC(=O)c1cnccn1)c1ccccc1	1%	26µM*	u	-7%
SMILES	ClpP mod	TDP1 cell CPT	DT40 TDP1 no CPT	TDP1 inh
O=[N+]([O-])c1nn(-c2ccc3c(c2)OCCO3)n(O)c1=NC1CCCCCC1	0%	u	-26%	11%
COc1ccc(N(C)S(=O)(=O)c2cccc(C(=O)NCC(c3cccs3)N(C)C)c2)cc1 (centres undefined)	1%	u	-26%	x
Cc1cc(C)cc(NC(=O)C(=O)NCC(c2cccnc2)N2CCN(c3ccccc3)CC2)c1 (centres undefined)	-1%	21µM*	16µM*	4%
O=C(Nc1ccc(F)cc1)N(Cc1ccco1)Cc1cc2cc3c(cc2[nH]c1=O)OCO3	32µM*	u	23µM*	4%
CCCCCC[n+]1c(-c2ccc(Cl)cc2Cl)csc1Nc1ccccc1	1%	u	23µM*	0%
CC(CNCCCn1cnc2c(OCc3ccccc3)ncnc21)c1ccccc1 (centres undefined)	0%	u	u	x
CC(C)CC(=O)Nc1ccc(C(=O)Cn2nc(C(=O)O)c3ccccc3c2=O)cc1	28µM*	-5%	3%	-1%
Cc1cc(-c2ccc(C)c(S(=O)(=O)N3CC(=O)Nc4ccccc43)c2)on1	2%	-5%	4%	-3%
COC(=O)[C@@]12C[C@@H](CC(=O)N3CCCC3)C(=O)N(Cc3ccccc3)C1=CCC(C)(C)C2	1%	23µM*	u	x
COc1ccc(/C=C2\SC(=O)N(CCC(=O)N3CCCCC3CCO)C2=O)cc1 (centres undefined)	x	u	21µM*	3%
CCN(CC)CCNC(=O)c1ccc(NC(=O)C2CCN(c3ncnc4sc(C)c(C)c34)CC2)cc1	-4%	18µM*	23µM*	4%
N=c1c2c(ncn1CCN1CCOCC1)Oc1ccc3ccccc3c1C2c1ccccc1 (centres undefined)	-1%	-10%	20%	8%
Cc1c(CC(=O)O)c(=O)oc2c(C)c3occ(-c4ccc(Br)cc4)c3cc12	x	-8%	16µM*	x
COc1ccc(CCNC(=O)CSCc2ccc([N+](=O)[O-])cc2)cc1	3%	-9%	-23%	2%
Cc1ccc(-n2c(NN)nc3ccccc3c2=O)c(C)c1	-3%	u	u	0%
COc1ccc(Nc2nnc(-c3cc4cc(Cl)ccc4oc3=O)s2)cc1	0%	14%	7%	-3%[12.3 µM]
CCOC(=O)/C=C/C(=O)Nc1nccs1	-1%	7.3µM*	3.7µM*	-5%
CCC[C@H]1C[C@H](C(=O)N[C@H]([C@@H]2O[C@H](SC)[C@@H](O)[C@H](O)[C@@H]2O)[C@H](C)O)N(C)C1	x	x	x	12%[21 µM]
COc1cc(NS(=O)(=O)c2ccc(NC(=O)/C=C/C(=O)O)cc2)nc(OC)n1	-1%	4%	8%	x
Cc1ccc(S(=O)(=O)N(CC(=O)Nc2ccc3c(c2)OCO3)c2ccc(C)c(Cl)c2)cc1	-3%	16µM*	u	-11%[12.3 µM]
CCOC(=O)c1sc(NC(=O)C2CC(=O)N(c3ccc(C)cc3)C2)nc1C (centres undefined)	x	-7%	-36%	5%
COc1ccc(C(CC(=O)N2CCN(c3ccccc3)CC2)c2c(OC)cc(OC)c3ccc(=O)oc23)cc1 (centres undefined)	u	21µM*	u	16%
CCCCN(C(=O)c1ccc2c(c1)OCO2)c1ccccc1	x	u	16µM*	0%
CCOC(=O)Cn1c(=O)n(C2CCCCC2)c2nc(-c3ccc(C(C)C)cc3)nc(C(N)=O)c21	-14%	x	x	5%
